Experimental data from PubChem BioAssay (Tox21).
Inconclusive results are not listed. A call without a number means that no potency is given here. Calls of active or inactive are those of the source. Calls follow the shape of the full dose curve.

assay: p53 small molecule agonists, cell-based qHTS assay with rat liver microsomes: qHTS cell viability counter screen (AID 1963580); details: p53RE-bla HCT-116 + rat microsomes, ATP viability, 16 h; series mostly up to 66 µM; also: nearly all actives have a fitted effect of over 45% in size
Excerpt: National Center for Advancing Translational Sciences [NCATS]
Division of Preclinical Innovation [DPI]
U.S. Environmental Protection Agency [EPA]
National Institutes of Environmental Health Sciences [NIEHS]
National Toxicology Program [NTP]
U.S. Food and Drug Administration [FDA]
p53, a tumor suppressor protein, is activated following cellular insult, including DNA damage and other cellular stresses. The activation of p53 regulates cell fate by inducing DNA repair, cell cycle arrest, apoptosis, or cellular senescence. The activation of p53, therefore, is a good indicator of DNA damage and other cellular stresses. The CellSensor p53RE-bla HCT-116 cell line contains a stably integrated beta-lactamase reporter gene under control of the p53 response elements. The activation of the reporter gene under culture conditions can be detected by fluorescence intensity. This cell line was used to screen the Tox21 10K compound library in the condition of presence of rat liver microsomes and to identify agonists that activate the p53 signaling pathway after in vitro metabolic activation (Ooka et al., Archive of Toxicology 96:1975-1987, 2022). The cytotoxicity of the Tox21 compound library against the p53 RE-bla HCT-116 cell line was tested in parallel by measuring the intra cellular ATP content in the same wells.
Tox21 Assay Protocol Summary:
The p53RE-bla cells were dispensed at 4,000cells/3ul/well in 1536-well black-clear bottom plates. After the assay plates were incubated at 37 C, 5% CO2 incubator for 5 hours, 23 nL of compounds dissolved in DMSO, positive controls or DMSO only was transferred to the assay plate. Following compound addition, 3 uL of rat liver microsomes (Molecular Toxicology, Boone, NC) at final concentration of 0.5 mg/mL and 1uL of B-Nicotinamide adenine dinucleotide 2'-phosphate (NADPH) at final concentration of 0.5 mg/mL were transferred to the assay plate. The plates were incubated at 37 C for 16 hours. 1 uL of LiveBLAzer detection mixture was added to each well and the plates were incubated at room temperature in the dark for 2 h. Fluorescence intensity at 460 and 530 nm emission and 405 nm excitation were measured by an Envision plate reader. For cell viability readout that measures cytotoxicity, 4 ul/well of CellTiter-Glo reagent was added into the assay plates using a Flying Reagent Dispenser. After 30 min incubation at room temperature, the luminescence intensity in the plates was measured using a ViewLux plate reader.

Compound | Potency
CC(O)c1ccccc1 (stereo not given) | inactive
Cc1cc(CC(=O)O)c(C)n1-c1ccc(Cl)cc1 | inactive
CC(c1cc(C(C)(C)C)cc(C(C)(C)C)c1O)c1cc(C(C)(C)C)cc(C(C)(C)C)c1O | inactive
CN(C)CCN1CCN(c2cccc(Cl)c2)C1=O | inactive
CC1OCCC1=O (stereo not given) | inactive
Cc1ccc(/C=N/n2c(-c3ccccc3)csc2=S)cc1 | inactive
O=C(CCc1ccc(O)cc1)c1c(O)cc(O)cc1O | inactive
Nc1ccc(C(=O)NCC(=O)O)cc1 | inactive
c1cc2c3c(c1)ccc1cccc(c13)C2 | inactive
CCC(C)N(C)C(=O)c1cc2ccccc2c(-c2ccccc2Cl)n1 (stereo not given) | inactive
COC(=O)CCCCCCCCC(=O)OC | inactive
C=CS(=O)(=O)O | inactive
O=C1OC(OC(=O)c2cccnc2Nc2cccc(C(F)(F)F)c2)c2ccccc21 (stereo not given) | inactive
O=C(O)C1CCC1 | inactive
CCN1CCCC1CN (stereo not given) | inactive
Cc1cc2c(cc1S(N)(=O)=O)S(=O)(=O)CCC2 | inactive
ClC1=C(Cl)C1(Cl)Cl | inactive
COc1ccc(CN2CCN(C(c3ccc(F)cc3)c3ccc(F)cc3)CC2)c(OC)c1OC | inactive
O=C(NCC1CN(c2ccc(N3CCOCC3=O)cc2)C(=O)O1)c1ccc(Cl)s1 (stereo not given) | inactive
[O-][n+]1cccc(/C(Cl)=N/OC[C@@H](O)CN2CCCCC2)c1 | inactive

Compound | Potency
CC(C)(C)NCC(O)COc1cccc2c1CCC(=O)N2 (stereo not given) | inactive
OCCN1CN(CCO)CN(CCO)C1 | inactive
Nc1ccc(F)c([N+](=O)[O-])c1 | inactive
CN1C(C)(C)CCCC1(C)C | inactive
SC1CCCCC1 | inactive
CC(=O)CC(=O)OC(C)(C)C | inactive
CCN(CC)CCOC(=O)C1(c2ccccc2)CCCC1 | inactive
O=C(Nc1cccc2c(=O)cc(-c3nn[nH]n3)oc12)c1ccc(OCCCCc2ccccc2)cc1 | inactive
CC(C)[N+](C)(C)CC(O)COc1cccc2ccccc12 (stereo not given) | inactive
C#CCOC(=O)[C@@H](C)Oc1ccc(Oc2ncc(Cl)cc2F)cc1 | inactive
CCOC(=O)C(O)c1ccccc1 (stereo not given) | inactive
O=P(O)(O)Oc1ccccc1 | inactive
CCN(CC)CCOc1ccc(Cc2ccccc2)cc1 | inactive
O=C(CCCCC(=O)Nc1c(I)cc(I)c(C(=O)O)c1I)Nc1c(I)cc(I)c(C(=O)O)c1I | inactive
C/C=C(/C(=C/C)c1ccc(O)cc1)c1ccc(O)cc1 | inactive
Cc1cc(C)n(CO)n1 | inactive
CCCCCCCCCCCl | inactive
CN(C(=O)C(Cl)Cl)c1ccc(OC(=O)c2ccco2)cc1 | inactive
C=CCOc1nc(OCC=C)nc(OCC=C)n1 | inactive
O=C(O)c1cc(O)c2ccccc2c1O | inactive
